# Counter-ions that a name gives are not always drawn. ± gives the standard deviation of the averaged measurements.
# Experiments:
# [1] = system: Klebsiella pneumoniae KPC-119; test: percent growth inhibition of drug alone vs DMSO control; higher = more growth inhibition; conditions: antibiotic (0.125x MIC): none (0.1% DMSO)
# [2] = system: Klebsiella pneumoniae KPC-119; test: percent growth inhibition of drug + antibiotic vs DMSO control; higher = more growth inhibition
# [3] = system: Klebsiella pneumoniae NCTC-13439; test: percent growth inhibition of drug alone vs DMSO control; higher = more growth inhibition; conditions: antibiotic (0.125x MIC): none (0.1% DMSO)
# [4] = system: Klebsiella pneumoniae NCTC-13439; test: percent growth inhibition of drug + antibiotic vs DMSO control; higher = more growth inhibition
# [5] = antibiotic (0.125x MIC): colistin, 7 µM
# [6] = antibiotic (0.125x MIC): colistin, 20 µM
# [7] = antibiotic (0.125x MIC): gentamicin, 7 µM
# [8] = antibiotic (0.125x MIC): tigecycline, 20 µM
# [9] = antibiotic (0.125x MIC): ciprofloxacin, 7 µM
# [10] = antibiotic (0.125x MIC): ciprofloxacin, 20 µM
# [11] = antibiotic (0.125x MIC): tigecycline, 7 µM
structure (smiles),measurement,setting,value
CO[C@@H]1[C@@H](OC(N)=O)[C@@H](O)[C@H](Oc2ccc3c(O)c(NC(=O)c4ccc(O)c(CC=C(C)C)c4)c(=O)oc3c2C)OC1(C)C [Novobiocin sodium salt],percent growth inhibition of drug alone,[1]; 7 µM,0.874 ± 4.5%
same,percent growth inhibition of drug alone,[1]; 20 µM,5.13 ± 1.4%
same,percent growth inhibition,[2]; [5],34.1 ± 0.68%
same,percent growth inhibition,[2]; [6],98.55 ± 0.69%
CCN1CCC[C@H]1CNC(=O)c1c(O)c(Cl)cc(Cl)c1OC [Raclopride],percent growth inhibition of drug alone,[1]; 7 µM,-0.791 ± 2.4%
same,percent growth inhibition of drug alone,[1]; 20 µM,0.378 ± 5.2%
same,percent growth inhibition,[2]; [6],-4.39 ± 0.64%
"CC(C)NCC(O)c1ccc(O)c(O)c1 (single isomer, unassigned; (-)) [(-)-Isoproterenol hydrochloride]",percent growth inhibition of drug alone,[1]; 7 µM,0.335 ± 1.6%
same,percent growth inhibition of drug alone,[1]; 20 µM,1.39 ± 1.6%
same,percent growth inhibition,[2]; [6],0.725 ± 1.5%
CCCCCCCCNC(C)C(O)c1ccc(SC(C)C)cc1 (centres undefined) [Suloctidil],percent growth inhibition of drug alone,[1]; 7 µM,-1.6 ± 0.96%
same,percent growth inhibition of drug alone,[1]; 20 µM,-1.21 ± 1.4%
same,percent growth inhibition,[2]; [5],3.9 ± 5.4%
same,percent growth inhibition,[2]; [6],94.63 ± 0.84%
CCN(CC)CCOC(=O)C1(C2CCCCC2)CCCCC1 [Dicyclomine hydrochloride],percent growth inhibition of drug alone,[1]; 7 µM,0.63 ± 2%
same,percent growth inhibition of drug alone,[1]; 20 µM,2.04 ± 2.2%
same,percent growth inhibition,[2]; [6],-2.28 ± 7.1%
COc1cnc(NS(=O)(=O)c2ccc(N)cc2)nc1 [Sulfameter],percent growth inhibition of drug alone,[1]; 7 µM,-1.55 ± 2.6%
same,percent growth inhibition of drug alone,[1]; 20 µM,-0.515 ± 1.5%
same,percent growth inhibition,[2]; [6],-5.03 ± 15%
CC(Cc1cccc(C(F)(F)F)c1)NCCOC(=O)c1ccccc1 (centres undefined) [Benfluorex],percent growth inhibition of drug alone,[1]; 7 µM,1.43 ± 3%
same,percent growth inhibition of drug alone,[1]; 20 µM,-0.224 ± 0.36%
same,percent growth inhibition,[2]; [6],4.58 ± 2.8%
CN1CCN(c2c(F)cc3c(=O)c(C(=O)O)cn4c3c2SCC4)CC1 [Rufloxacin],percent growth inhibition of drug alone,[1]; 7 µM,14.6 ± 2.5%
same,percent growth inhibition of drug alone,[1]; 20 µM,83.22 ± 0.72%
same,percent growth inhibition,[2]; [5],96.6 ± 3.1%
same,percent growth inhibition,[2]; [6],93.89 ± 0.36%
CO/N=C(\C(=O)N[C@@H]1C(=O)N2C(C(=O)O)=C(C[N+]3(C)CCCC3)CS[C@H]12)c1csc(N)n1 [Cefepime hydrochloride],percent growth inhibition of drug alone,[1]; 7 µM,3.95 ± 2.2%
same,percent growth inhibition,[2]; [7],37.1 ± 3.7%
COc1ccc(OC)c(C(O)CNC(=O)CN)c1 (centres undefined) [Midodrine hydrochloride],percent growth inhibition of drug alone,[3]; 7 µM,-12.1 ± 4.3%
same,percent growth inhibition of drug alone,[3]; 20 µM,-4.02 ± 9.3%
same,percent growth inhibition,[4]; [8],-2.55 ± 3.2%
CCn1cc(C(=O)O)c(=O)c2cc(F)c(N3CCNCC3)nc21 [Enoxacin],percent growth inhibition of drug alone,[1]; 7 µM,1.76 ± 1.6%
same,percent growth inhibition of drug alone,[1]; 20 µM,25.2 ± 4%
same,percent growth inhibition,[2]; [5],13.6 ± 6.1%
same,percent growth inhibition,[2]; [6],97.72 ± 0.24%
same,percent growth inhibition,[2]; [7],-1.06 ± 6.9%
N=C(NCCCCCCNC(=N)NC(=N)Nc1ccc(Cl)cc1)NC(=N)Nc1ccc(Cl)cc1 [Chlorhexidine],percent growth inhibition of drug alone,[3]; 7 µM,2.54 ± 9.5%
same,percent growth inhibition of drug alone,[3]; 20 µM,57.6 ± 4.2%
same,percent growth inhibition,[4]; [9],38.3 ± 1.2%
same,percent growth inhibition,[4]; [10],100.15 ± 0.021%
same,percent growth inhibition,[4]; [8],100.14 ± 0.079%
Oc1c(I)cc(Cl)c2cccnc12 [Clioquinol],percent growth inhibition of drug alone,[1]; 7 µM,12.1 ± 5%
same,percent growth inhibition of drug alone,[1]; 20 µM,44.53 ± 0.32%
same,percent growth inhibition,[2]; [5],47.2 ± 5.2%
same,percent growth inhibition,[2]; [6],98.97 ± 0.28%
CCN1CCN(c2cc3c(cc2F)c(=O)c(C(=O)O)cn3C2CC2)CC1 [Enrofloxacin],percent growth inhibition of drug alone,[3]; 7 µM,3.46 ± 4.9%
same,percent growth inhibition,[4]; [9],7.59 ± 7.8%
same,percent growth inhibition,[4]; [10],73.1 ± 13%
same,percent growth inhibition,[4]; [11],7.12 ± 1.8%
same,percent growth inhibition,[4]; [8],69.6 ± 9.7%
COc1c(N2CCNC(C)C2)c(F)cc2c(=O)c(C(=O)O)cn(C3CC3)c12 (centres undefined) [Gatifloxacin],percent growth inhibition of drug alone,[3]; 7 µM,12.5 ± 5.8%
same,percent growth inhibition,[4]; [9],26.2 ± 8.2%
same,percent growth inhibition,[4]; [10],96.7 ± 1.2%
same,percent growth inhibition,[4]; [11],17.5 ± 19%
COC(=O)N/N=C/c1c[n+]([O-])c2ccccc2[n+]1[O-] [Carbadox],percent growth inhibition of drug alone,[1]; 7 µM,1.29 ± 2%
same,percent growth inhibition of drug alone,[1]; 20 µM,11 ± 1.9%
same,percent growth inhibition,[2]; [5],34.1 ± 0.81%
same,percent growth inhibition,[2]; [6],87.5 ± 11%
same,percent growth inhibition,[2]; [7],15.7 ± 0.29%
COc1cccc2c1C(=O)c1c(O)c3c(c(O)c1C2=O)C[C@@](O)(C(C)=O)C[C@@H]3O[C@H]1C[C@H](N)[C@H](O)[C@H](C)O1 [Daunorubicin hydrochloride],percent growth inhibition of drug alone,[1]; 7 µM,5 ± 0.63%
same,percent growth inhibition of drug alone,[1]; 20 µM,5.26 ± 2.2%
same,percent growth inhibition,[2]; [5],-2.48 ± 6.2%
same,percent growth inhibition,[2]; [6],97.24 ± 0.46%
Cc1nc2n(c(=O)c1CCN1CCC(c3noc4cc(F)ccc34)CC1)CCCC2 [Risperidone],percent growth inhibition of drug alone,[3]; 7 µM,-5.2 ± 14%
same,percent growth inhibition of drug alone,[3]; 20 µM,-6.94 ± 7.8%
same,percent growth inhibition,[4]; [9],15.5 ± 4.5%
same,percent growth inhibition,[4]; [10],-11.1 ± 3%
CS(=O)(=O)c1ccc([C@@H](O)[C@@H](CF)NC(=O)C(Cl)Cl)cc1 [Florfenicol],percent growth inhibition of drug alone,[1]; 7 µM,32.2 ± 2%
same,percent growth inhibition of drug alone,[1]; 20 µM,96.46 ± 0.59%
same,percent growth inhibition,[2]; [5],97.49 ± 0.25%
same,percent growth inhibition,[2]; [6],88.4 ± 7.8%
CCCCC(CC)CNC(=N)NC(=N)NCCCCCCNC(=N)NC(=N)NCC(CC)CCCC (centres undefined) [Alexidine dihydrochloride],percent growth inhibition of drug alone,[1]; 20 µM,99.76 ± 0.25%
same,percent growth inhibition,[2]; [5],98.02 ± 0.96%
same,percent growth inhibition,[2]; [6],94.8 ± 1.6%
same,percent growth inhibition,[2]; [7],99.857 ± 0.088%
same,percent growth inhibition,"[2]; antibiotic (0.125x MIC): gentamicin, 20 µM",99.929 ± 0.046%
same,percent growth inhibition,"[2]; antibiotic (0.125x MIC): meropenem, 7 µM",99.739 ± 0.078%
same,percent growth inhibition,"[2]; antibiotic (0.125x MIC): meropenem, 20 µM",100.04 ± 0.0019%

# — the supplement of paper PMC6658780
